Measured values from PubChem BioAssay (NCATS).
Inconclusive results are not listed. A number with no mark means an inactive call. Calls of active or inactive are those of the source. The call rests on the fitted dose curve; in most records, active means well fitted cell-killing curve with a large enough effect; inconclusive means small, poorly fitted or top-dose-only effect, or effect the other way; inactive means no such curve, though single readings can be large or run the other way.

Test: Quantitative High-Throughput drug screen in 47 multiple myeloma cell lines against the NCATS MIPE library collection: KMS21BM_JCRB cell viability assay (AID 1918974)
Conditions: ATP luminescence, 48 h; viability: at 45.8 µM
Source text: PI: Beverly A. Mock Ph.D.
Laboratory of Cancer Biology and Genetics,
Center for Cancer Research, National Cancer Institute,
National Institute of Health, Bethesda, Maryland
Drug resistance and disease progression are common in multiple myeloma (MM) patients, underscoring the need for new therapeutic combinations. […] We hypothesized that effective combinations would reduce MYC expression and enhance p16 activity. […] These preclinical data identify potentially useful drug combinations for evaluation in drug-resistant MM and reveal potential mechanisms of combined drug sensitivity.
Described herein is the primary MIPE qHTS used to cherrypick compounds. Validated compounds were then further tested for potential synergistic activiy.
[1] Peat TJ, Gaikwad SM, Dubois W, Gyabaah-Kessie N, Zhang S, Gorjifard S, Phyo Z, Andres M, Hughitt VK, Simpson RM, Miller MA, Girvin AT, Taylor A, Williams D, D'Antonio N, Zhang Y, Rajagopalan A, Flietner E, Wilson K, Zhang X, Shinn P, Klumpp-Thomas C, McKnight C, Itkin Z, Chen L, Kazandijian D, Zhang J, Michalowski AM, Simmons JK, Keats J, Thomas CJ, Mock BA. Drug combinations identified by high-throughput screening promote cell cycle transition and upregulate Smad pathways in myeloma. Cancer Lett. 2023 Aug 1;568:216284. doi: 10.1016/j.canlet.2023.216284. Epub 2023 Jun 24. PMID: 37356470; PMCID: PMC10408729.
SEQUENCE No. (e.g., 1, 2, 3, etc.); […] (e.g., Cells, Incubation, Reagent, etc.); VALUE and DESCRIPTION.
1; Cells; 5 uL; white, solid bottom 1536-well Greiner assay plate.
2; Compounds; 23 nL; Kalypsis pin tool (Wako USA) equipped with a 1536-well pin head to transfer to the assay plates.
3; Incubation; 48 hours; 37C incubation.
4; Reagent;5uL; CellTiter Glo (Promega).
5; Detector; 425V; Luminescence; Viewlux PerkinElmer.
NOTES (numbers refer to Sequence numbers above)
1. The cell-based screening methods employed in this study were like those previously published. Briefly, the corresponding myeloma cell lines were screened in 1,536-well plates with 500 cells, 5-uL per well for inhibition of cell viability (assessed by measuring ATP levels with CellTiterGlo).
2. NCATS MIPE 4.0 library of approved and investigational drugs were added using the Kalypsis pin tool. Wells treated with DMSO only for 100% viability and media only wells for 0% viability were used as controls.
3. The assay plates were covered and incubated for 48 hours in a 37C, 5% CO2 incubator with controlled humidity.
4. After 48 hours, CellTilter-GloTM luminescent substrate mix (Promega) reagent was added to the assay plate and plates we incubated for 5 min at room temperature.
5. Signal was measured as median relative luminescence units on a ViewLux (PerkinElmer) multiplate reader.
[1] Heske CM, Davis MI, Baumgart JT, Wilson K, Gormally MV, Chen L, Zhang X, Ceribelli M, Duveau DY, Guha R, Ferrer M, Arnaldez FI, Ji J, Tran HL, Zhang Y, Mendoza A, Helman LJ, Thomas CJ. Matrix Screen Identifies Synergistic Combination of PARP Inhibitors and Nicotinamide Phosphoribosyltransferase (NAMPT) Inhibitors in Ewing Sarcoma. Clin Cancer Res. 2017 Dec 1;23(23):7301-7311. doi: 10.1158/1078-0432.CCR-17-1121. Epub 2017 Sep 12. PMID: 28899971; PMCID: PMC6636827.
Potency means the concentration at half of the fitted maximal effect.

| Structure (SMILES) | Potency | viability |
| --- | --- | --- |
| CC(=O)Oc1ccccc1C(=O)Nc1ncc([N+](=O)[O-])s1 | 17.1 µM (active) |  |
| CCOC(=O)[C@H](CCc1ccccc1)N[C@H]1CCc2ccccc2N(CC(=O)O)C1=O | 9.35 µM (active) |  |
| COC(=O)Nc1nc2ccc(Sc3ccccc3)cc2[nH]1 | 0.59 µM (active) |  |
| CC(C(=O)O)c1ccc2c(c1)CC(=O)c1ccccc1S2 (stereo not given) | 0.264 µM (active) |  |
| Cc1noc(NS(=O)(=O)c2ccc(N)cc2)c1C |  | 120% |
| NS(=O)(=O)c1cc2c(cc1Cl)NC(C(Cl)Cl)NS2(=O)=O (stereo not given) |  | 204% |
| Nc1nc(F)nc2c1ncn2[C@@H]1O[C@H](CO)[C@@H](O)[C@@H]1O | 0.059 µM (active) |  |
| CCCc1nc(C)c2c(=O)[nH]c(-c3cc(S(=O)(=O)N4CCN(CC)CC4)ccc3OCC)nn12 | 3.72 µM (active) |  |
| COc1ccc2cc3[n+](cc2c1OC)CCc1cc2c(cc1-3)OCO2 | 2.64 µM (active) |  |
| O=c1cc(O)c(Cl)c[nH]1 | 0.743 µM (active) |  |
| Cc1cc(NS(=O)(=O)c2ccc(N)cc2)no1 |  | 133% |
| CCCCOc1ccc(CC(=O)NO)cc1 | 14.8 µM (active) |  |
| C1CCC(C(CC2CCCCN2)C2CCCCC2)CC1 (stereo not given) | 11.8 µM (active) |  |
| Cc1nnc(NS(=O)(=O)c2ccc(N)cc2)s1 | 0.418 µM (active) |  |
| CNNCc1ccc(C(=O)NC(C)C)cc1 | 2.35 µM (active) |  |
| CCCCCCNC(=O)n1cc(F)c(=O)[nH]c1=O | 0.332 µM (active) |  |
| O[C@@H](CNC[C@H](O)[C@H]1CCc2cc(F)ccc2O1)[C@@H]1CCc2cc(F)ccc2O1 | 23.5 µM (active) |  |
| COc1cc(NS(=O)(=O)c2ccc(N)cc2)nc(OC)n1 |  | 110% |
| O=C(O)c1ccc(-n2nc(-c3ccccc3O)nc2-c2ccccc2O)cc1 | 20.9 µM (active) |  |
| COc1cc([C@@H]2c3cc4c(cc3[C@H](O)[C@H]3COC(=O)[C@H]23)OCO4)cc(OC)c1OC |  | 18.6% |
| CCOC(=O)[C@H](CCc1ccccc1)N[C@H]1CS[C@H](c2cccs2)CN(CC(=O)O)C1=O | 0.132 µM (active) |  |
| CC(C)OC(=O)C(C(=O)OC(C)C)=C1SC=CS1 |  | 403% (active) |
| Nc1ccc(S(=O)(=O)Nc2ccccn2)cc1 |  | 144% |
| COc1cc2c(Nc3ccc(Br)cc3F)ncnc2cc1OCC1CCN(C)CC1 |  | 385% |
| CCC(=O)O[C@]1(C(=O)CCl)[C@@H](C)C[C@H]2[C@@H]3CCC4=CC(=O)C=C[C@]4(C)[C@@]3(F)[C@@H](O)C[C@@]21C |  | 101% |
| CCN(CC)CC#CCOC(=O)C(O)(c1ccccc1)C1CCCCC1 (stereo not given) | 4.69 µM (active) |  |
| NC(N)=NC(N)=NCCc1ccccc1 | 3.32 µM (active) |  |
| Cc1ccc(S(=O)(=O)N[C@@H](Cc2ccccc2)C(=O)CCl)cc1 | 14.8 µM (active) |  |
| Cc1ncc([N+](=O)[O-])n1CCO |  | 128% |
| COc1cc2nc(N3CCCN(C)CC3)nc(NC3CCN(Cc4ccccc4)CC3)c2cc1OC | 4.69 µM (active) |  |
